# From PubChem BioAssay (NCI)
# Several values for one entry are separate records, joined by “and”; a condition that tells them apart may be missing. Identical values can stand only once. This is part of a sample that, as a whole, favours compounds with a hit. Of some 83,000 tested, about 20% had one in any assay.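 Compound tested at a single concentration for 48 hours in 96-well plates; a percent growth value below 10 was scored as active.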 Activity calls are given as the source filed them.
# Tests used:
# Assay in all cases: NCI-60 one-dose screen, 48 h (100 = growth as untreated, 0 = no growth, -100 = all killed)
# Conditions in all cases: 10 µM unless noted
# HCT-15 colon = tested on: HCT-15 colon
# HT29 colon = tested on: HT29 colon
# SNB-75 CNS = tested on: SNB-75 CNS
# SNB-19 CNS = tested on: SNB-19 CNS
# U251 CNS = tested on: U251 CNS
# PC-3 prostate = tested on: PC-3 prostate
# SK-MEL-5 melanoma = tested on: SK-MEL-5 melanoma
# UACC-62 melanoma = tested on: UACC-62 melanoma
# LOX IMVI melanoma = tested on: LOX IMVI melanoma
# SK-MEL-28 melanoma = tested on: SK-MEL-28 melanoma
# SK-MEL-2 melanoma = tested on: SK-MEL-2 melanoma
# EKVX NSCLC = tested on: EKVX NSCLC
# SN12C renal = tested on: SN12C renal
# UO-31 renal = tested on: UO-31 renal
# TK-10 renal = tested on: TK-10 renal
# ACHN renal = tested on: ACHN renal
# CAKI-1 renal = tested on: CAKI-1 renal
# A498 renal = tested on: A498 renal
# HL-60(TB) leukemia = tested on: HL-60(TB) leukemia
# CCRF-CEM leukemia = tested on: CCRF-CEM leukemia
SMILES,growth (HCT-15 colon),growth (HT29 colon),growth (SNB-75 CNS),growth (SNB-19 CNS),growth (U251 CNS),growth (PC-3 prostate),growth (SK-MEL-5 melanoma),growth (UACC-62 melanoma),growth (LOX IMVI melanoma),growth (SK-MEL-28 melanoma),growth (SK-MEL-2 melanoma),growth (EKVX NSCLC),growth (SN12C renal),growth (UO-31 renal),growth (TK-10 renal),growth (ACHN renal),growth (CAKI-1 renal),growth (A498 renal),growth (HL-60(TB) leukemia),growth (CCRF-CEM leukemia)
CC12CCC3C4CCC(=O)C=C4CCC3C1CC1CC(=O)OC12 (centres undefined),112% (inactive),90.9% (inactive),92.3% (inactive),94.6% (inactive),97.1% (inactive),87.1% (inactive),99.2% (inactive),97.2% (inactive),90.7% (inactive),108% (inactive),104% (inactive),110% (inactive),93.8% (inactive),85.5% (inactive),89.8% (inactive),103% (inactive),102% (inactive),98.9% (inactive),105% (inactive),102% (inactive)
O=[N+]([O-])c1cc(Cl)c(Cl)cc1Cl,104% (inactive) and 108% (inactive),124% (inactive) and 111% (inactive),93.8% (inactive) and 121% (inactive),101% (inactive) and 131% (inactive),93.4% (inactive) and 102% (inactive),96.1% (inactive) and 102% (inactive),123% (inactive) and 105% (inactive),91.4% (inactive) and 115% (inactive),96.5% (inactive) and 98.4% (inactive),115% (inactive) and 124% (inactive),143% (inactive) and 119% (inactive),106% (inactive) and 113% (inactive),94.6% (inactive) and 108% (inactive),104% (inactive) and 95.4% (inactive),120% (inactive),104% (inactive) and 109% (inactive),100% (inactive) and 107% (inactive),104% (inactive),114% (inactive),105% (inactive) and 106% (inactive)
O=c1[nH]c(=O)[nH]c(=O)[nH]1,160% (inactive),115% (inactive),103% (inactive),98.1% (inactive),132% (inactive),148% (inactive),107% (inactive),113% (inactive),129% (inactive),135% (inactive),66.7% (inactive),110% (inactive),120% (inactive),95.3% (inactive),140% (inactive),161% (inactive),92.7% (inactive),129% (inactive),88.8% (inactive),
C(=NC1CCCCC1)=NC1CCCCC1,108% (inactive),101% (inactive) and 91.9% (inactive),87.5% (inactive) and 79.6% (inactive),103% (inactive) and 83.9% (inactive),117% (inactive),97.5% (inactive) and 48.6% (inactive),103% (inactive) and 61.4% (inactive),104% (inactive) and 87.6% (inactive),109% (inactive),97.2% (inactive) and 94.9% (inactive),92.8% (inactive) and 94.4% (inactive),41.3% (inactive),100% (inactive) and 82.2% (inactive),98% (inactive) and 76.9% (inactive),101% (inactive) and 104% (inactive),97.5% (inactive),91.3% (inactive) and 88.7% (inactive),104% (inactive) and 51.2% (inactive),118% (inactive) and 46.3% (inactive),77.3% (inactive)
C[C@]12CC[C@H]3[C@@H](CC=C4c5nc(N)sc5CC[C@@]43C)[C@@H]1CC[C@@H]2O,98.4% (inactive),95.5% (inactive),89.9% (inactive),99.2% (inactive),97.4% (inactive),98.5% (inactive),98.5% (inactive),87.8% (inactive),104% (inactive),113% (inactive),98% (inactive),101% (inactive),93.8% (inactive),96.3% (inactive),102% (inactive),106% (inactive),91.7% (inactive),86% (inactive),87.8% (inactive),91.2% (inactive)
COc1ccc(N)cc1OC,94.4% (inactive),105% (inactive),92% (inactive),101% (inactive),117% (inactive),80.1% (inactive),107% (inactive),97.5% (inactive),105% (inactive),112% (inactive),106% (inactive),111% (inactive),89.2% (inactive),90.5% (inactive),120% (inactive),100% (inactive),99% (inactive),100% (inactive),114% (inactive),98.6% (inactive)
S=P(SP(=S)(c1ccccc1)c1ccccc1)(c1ccccc1)c1ccccc1,97% (inactive),101% (inactive),91.2% (inactive),103% (inactive),101% (inactive),93.5% (inactive),99.9% (inactive),88.7% (inactive),98.5% (inactive),111% (inactive),96.6% (inactive),97.6% (inactive),97.5% (inactive),95.2% (inactive),96.8% (inactive),99.4% (inactive),97.9% (inactive),98.3% (inactive),48.5% (inactive),-61.3% (active)
NC(=O)c1c(Br)c(Br)c(Br)c(Br)c1C(=O)O (tested in a mixture with another compound),92.8% (inactive) and 106% (inactive),106% (inactive) and 103% (inactive),115% (inactive) and 95.8% (inactive),96.6% (inactive) and 104% (inactive),95.4% (inactive) and 96.2% (inactive),90.8% (inactive) and 86.6% (inactive),95.2% (inactive) and 101% (inactive),83.7% (inactive) and 104% (inactive),31.8% (inactive) and 101% (inactive),110% (inactive) and 108% (inactive),101% (inactive) and 113% (inactive),108% (inactive) and 99.9% (inactive),87.8% (inactive) and 93.3% (inactive),72.4% (inactive) and 51.5% (inactive),122% (inactive) and 123% (inactive),92.7% (inactive) and 101% (inactive),92.8% (inactive) and 97.5% (inactive),113% (inactive),85% (inactive) and 68.2% (inactive),35.5% (inactive) and 79.4% (inactive)
N#CCN(CC#N)[N+](=O)[O-],108% (inactive),103% (inactive),89.8% (inactive),99.1% (inactive),104% (inactive),95.4% (inactive),103% (inactive),98.2% (inactive),109% (inactive),106% (inactive),105% (inactive),104% (inactive),94% (inactive),101% (inactive),100% (inactive),110% (inactive),95.2% (inactive),95% (inactive),115% (inactive),85.2% (inactive)
CN(C)[C@@H]1C(=O)C(C(N)=O)=C(O)[C@@]2(O)C(=O)C3=C(O)c4c(O)ccc(Cl)c4[C@@](C)(O)[C@H]3C[C@@H]12,89.6% (inactive) and 105% (inactive),85.2% (inactive) and 109% (inactive),87.2% (inactive) and 84.1% (inactive),98.4% (inactive) and 97.9% (inactive),89.9% (inactive) and 103% (inactive),81.6% (inactive),98.9% (inactive) and 100% (inactive),72.9% (inactive) and 89.5% (inactive),86% (inactive) and 95.6% (inactive),109% (inactive) and 112% (inactive),81.6% (inactive) and 24.7% (inactive),111% (inactive) and 98.3% (inactive),93.7% (inactive) and 103% (inactive),55.1% (inactive) and 82.1% (inactive),86.9% (inactive),70.9% (inactive) and 94.4% (inactive),73.1% (inactive) and 99.6% (inactive),92.2% (inactive) and 110% (inactive),100% (inactive),94.1% (inactive) and 101% (inactive)
C[C@]12C[C@H](c3ccoc3)OC(=O)[C@H]1CC[C@@]1(C)[C@@H]2[C@H]2C=C[C@]1(O)C(=O)O2,101% (inactive),82.3% (inactive),78.3% (inactive),102% (inactive),97.8% (inactive),74.8% (inactive),106% (inactive),92.5% (inactive),106% (inactive),109% (inactive),94.9% (inactive),95.4% (inactive),97.6% (inactive),88% (inactive),88.6% (inactive),108% (inactive),81.9% (inactive),105% (inactive),73.5% (inactive),96% (inactive)
O=Cc1cn(Cc2ccccc2)c2ccccc12,106% (inactive),92% (inactive),67.8% (inactive),93.8% (inactive),68.5% (inactive),95% (inactive),85.5% (inactive),32.6% (inactive),79.4% (inactive),216% (inactive),27.1% (inactive),120% (inactive),98.1% (inactive),55.6% (inactive),25.1% (inactive),91.3% (inactive),21.9% (inactive),-92.7% (active),105% (inactive),104% (inactive)
CC12CCC3C(CCC4CC(O)CCC43C)C1CCC2=O (centres undefined),91.4% (inactive),102% (inactive),109% (inactive),112% (inactive),95.9% (inactive),99.6% (inactive),101% (inactive),98.9% (inactive),92% (inactive),189% (inactive),91.7% (inactive),73.4% (inactive),102% (inactive),94.1% (inactive),108% (inactive),109% (inactive),81.5% (inactive),162% (inactive),92.3% (inactive),107% (inactive)
